Source: PubChem BioAssay (several laboratories)
HIF-2a block = HIF-2a reporter inhibitors, primary screen, luminescence, 786-0 RCC cells. inhibition, % at 18.8 µM. 786-0 RCC cells HIF-2a reporter, luciferase luminescence, overnight. actives 0.72% (n = 360,000);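 active means inhibition of the luminescence signal of 40% or more relative to plate controls, in a single-dose primary screen at 18.75 µM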
ABHD5-PLIN5 inh = ABHD5-PLIN5 interaction inhibitors, primary screen, cell lysate, split luciferase complementation, luminescence. AID 602281, 2012. Perilipin-5 (Homo sapiens) + 1-acylglycerol-3-phosphate O-acyltransferase ABHD5 (Homo …. Split G. princeps luciferase complementation, 4 h. inhibition, % at 4 µM. actives 0.78% (n = 360,000);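 active means inhibition above the mean inhibition across every tested compound plus 3 SD, cut at about 22% in these data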
Mdm2 MdmX PPI = inhibitors of human Mdm2-MdmX association, primary screen, cell-based, luminescence, split luciferase, SaOS-2, uHTS; SaOS-2 split-luciferase Mdm2/MdmX complementation; inhibition, % at 8 µM; actives 3% (n = 330,000); AID 485346, 2010;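 active means inhibition of at least 50% at 8 µM in the primary screen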
Target sequence (O15151 whole entry, looked up): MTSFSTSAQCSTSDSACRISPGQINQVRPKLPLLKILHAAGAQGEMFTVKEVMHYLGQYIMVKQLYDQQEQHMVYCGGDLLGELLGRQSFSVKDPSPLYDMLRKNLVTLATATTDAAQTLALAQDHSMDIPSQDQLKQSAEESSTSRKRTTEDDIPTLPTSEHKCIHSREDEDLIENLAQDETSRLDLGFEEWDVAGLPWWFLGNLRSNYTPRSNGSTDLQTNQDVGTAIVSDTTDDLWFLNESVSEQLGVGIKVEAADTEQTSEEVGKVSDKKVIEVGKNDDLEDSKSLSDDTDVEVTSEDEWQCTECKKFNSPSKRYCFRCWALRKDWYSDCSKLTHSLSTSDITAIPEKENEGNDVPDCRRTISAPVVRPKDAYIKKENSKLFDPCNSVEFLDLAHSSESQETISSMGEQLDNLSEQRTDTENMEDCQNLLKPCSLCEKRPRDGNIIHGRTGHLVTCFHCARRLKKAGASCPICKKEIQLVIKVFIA
Target sequence (Q00987 whole entry, looked up): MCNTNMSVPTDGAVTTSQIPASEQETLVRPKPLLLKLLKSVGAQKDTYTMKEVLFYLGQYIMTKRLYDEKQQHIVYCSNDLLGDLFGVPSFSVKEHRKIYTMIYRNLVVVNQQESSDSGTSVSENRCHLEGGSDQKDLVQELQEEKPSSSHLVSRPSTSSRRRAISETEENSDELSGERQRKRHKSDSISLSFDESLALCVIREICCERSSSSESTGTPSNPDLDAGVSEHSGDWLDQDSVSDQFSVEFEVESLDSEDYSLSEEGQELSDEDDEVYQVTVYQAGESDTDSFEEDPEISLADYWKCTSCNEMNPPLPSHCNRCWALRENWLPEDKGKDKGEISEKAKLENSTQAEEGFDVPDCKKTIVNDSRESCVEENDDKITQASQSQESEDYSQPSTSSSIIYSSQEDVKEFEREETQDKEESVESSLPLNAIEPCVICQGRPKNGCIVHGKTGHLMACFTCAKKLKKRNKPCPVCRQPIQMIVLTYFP
Peg3 promoter = Peg3 promoter-driven luciferase inhibitors, primary screen, cell-based, HeLa, luciferase luminescence; actives 1.7% (n = 360,000); HeLa PEG-Prom luciferase reporter, overnight; AID 588405, 2011; inhibition, % at 20 µM;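 active means inhibition of at least 50% at 20 µM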
CF NFkB block = inhibitors of PAF-induced NF-kB signaling, primary screen, cell-based, GFP fluorescence, uHTS; KKLEB NF-kB-GFP reporter, GFP fluorescence overnight; inhibition, % at 5 µM; actives 0.86% (n = 360,000); AID 588850, 2011;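 active means at least 50% inhibition at 5 µM, scaled per plate between neutral and stimulator controls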;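 further: PAF is a Pseudomonas aeruginosa culture filtrate used as stimulus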
KKLEB cytotox = cytotoxicity in KKLEB CF airway cells, primary screen, cytotoxicity control for CF NF-kB inhibitor project, cell-based, uHTS, fluorescence assay plates. KKLEB CF airway cells viability, ATPlite luminescence, overnight; active compounds read low; cells stimulated with P. aeruginosa culture filtrate. activity change (cytotoxicity), % at 5 µM. actives 0.36% (n = 360,000);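 active means corrected activity change at or below -50% at 5 µM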
Mdm2-MdmX conf = Mdm2-MdmX complex disruptors, retested hits, confirmation, luminescence, single concentration | actives 55% (n = 10,000) | shares compounds with Mdm2 MdmX PPI | inhibition, % at 8 µM | Mdm2-MdmX binding, luminescent assay; in the data active means inhibition above about 40%
Full FLuc ctr = full-length luciferase signal inhibition, confirmation, counter-screen for Mdm2/MdmX interaction inhibitor project, cell-based, single concentration, SaOS-2; shares compounds with Mdm2 MdmX PPI; SaOS-2 full-length luciferase counterscreen, luminescence; inhibition, % at 8 µM; actives 77% (n = 6,200); AID 504607, 2011;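 active means mean inhibition at 8 µM reaching about 37%, which flags the compound as non-specific, limit read from the data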;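 further: p53-null SaOS-2 cells with luciferase driven by a doxycycline-inducible promoter; compound on cells about two nights before reading with doxycycline added after day one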
Numbers stand for hits. An excerpt weighted towards active compounds, which were near 4.6% of everything screened.

Cc1cc(N2CCN(C)CC2)ccc1NC(=O)c1cccc(S(=O)(=O)N2CCc3ccccc3C2)c1 was read as HIF-2a block inactive, ABHD5-PLIN5 inh inactive, Mdm2 MdmX PPI 96.1, Peg3 promoter 109.2, CF NFkB block inactive, KKLEB cytotox inactive, Mdm2-MdmX conf inactive and Full FLuc ctr 73.0.
Screening CCN1C(=O)[C@@H]2[C@@H](c3ccc(-c4ccc(Cl)c(Cl)c4)c(OC)c3)N3CCC[C@@]3(C(=O)OC)[C@@H]2C1=O returned HIF-2a block inactive, ABHD5-PLIN5 inh inactive, Mdm2 MdmX PPI 67, Peg3 promoter inactive, CF NFkB block inactive, KKLEB cytotox inactive and Mdm2-MdmX conf inactive.
`COc1ccc(CCN2CCC(Nc3nc4ccccc4n3Cc3ccc(F)cc3)CC2)cc1` gave HIF-2a block inactive, ABHD5-PLIN5 inh inactive, Mdm2 MdmX PPI 98.5, Peg3 promoter 82.0, CF NFkB block inactive, KKLEB cytotox inactive, Mdm2-MdmX conf 91.4 and Full FLuc ctr 47.2.
CC1(C)C(=O)N(c2ccccc2)C1c1ccccc1O (configuration not stated) was read as HIF-2a block inactive, ABHD5-PLIN5 inh inactive, Mdm2 MdmX PPI 59, Peg3 promoter 52, CF NFkB block inactive, KKLEB cytotox inactive, Mdm2-MdmX conf 46 and Full FLuc ctr 75.
`Cc1cc(C(=O)N/N=C/c2ccc(-c3ccc([N+](=O)[O-])cc3C)o2)n[nH]1` gave HIF-2a block inactive, ABHD5-PLIN5 inh inactive, Mdm2 MdmX PPI inactive, Peg3 promoter inactive, CF NFkB block inactive and KKLEB cytotox inactive.
`CC1(C(=O)NS(=O)(=O)c2ccc(C#N)cc2)CCN1C(=O)Cc1ccc(Cl)cc1Cl` (configuration not stated) gave HIF-2a block inactive, ABHD5-PLIN5 inh inactive, Peg3 promoter inactive, CF NFkB block inactive and KKLEB cytotox inactive.
`O=C(OCc1c(-c2ccccc2)ncc2ccccc12)c1ccc(F)cc1` gave HIF-2a block inactive, ABHD5-PLIN5 inh inactive, Mdm2 MdmX PPI inactive, Peg3 promoter inactive, CF NFkB block inactive and KKLEB cytotox inactive.
For CC(C)c1cccc(C(C)C)c1NC(=O)c1ccc(OCC(=O)NCc2ccccc2)cc1 the results were Mdm2 MdmX PPI 75, Mdm2-MdmX conf 60 and Full FLuc ctr 56.
For CCOC(=O)c1ccc(NC(=O)c2c(N)n(C)c(=O)n(C)c2=O)cc1 the results were HIF-2a block inactive, ABHD5-PLIN5 inh inactive, Mdm2 MdmX PPI 85, Peg3 promoter inactive, CF NFkB block inactive, KKLEB cytotox inactive and Mdm2-MdmX conf inactive.
`Cc1ccc2[nH]c(=O)c(COC(=O)c3cccs3)cc2c1` gave HIF-2a block inactive, ABHD5-PLIN5 inh inactive, Mdm2 MdmX PPI 51, Peg3 promoter inactive, CF NFkB block inactive, KKLEB cytotox inactive and Mdm2-MdmX conf inactive.
For COc1cc(NC(=O)c2ccc(N)nc2)cc(C(=O)Nc2cccc(C(F)(F)F)c2)c1 the results were HIF-2a block inactive, ABHD5-PLIN5 inh inactive, Mdm2 MdmX PPI inactive, Peg3 promoter inactive, CF NFkB block inactive and KKLEB cytotox inactive.
Cc1nn(C)c(C(=O)Nc2c(C)nn(Cc3c(F)c(F)c(F)c(F)c3F)c2C)c1Br was read as HIF-2a block inactive, ABHD5-PLIN5 inh inactive, Mdm2 MdmX PPI inactive, Peg3 promoter inactive, CF NFkB block inactive and KKLEB cytotox inactive.
For CCN(Cc1ccccc1)C(c1ccncc1)c1nnnn1C(C)(C)C (configuration not stated) the results were HIF-2a block inactive, ABHD5-PLIN5 inh inactive, Mdm2 MdmX PPI inactive, Peg3 promoter inactive, CF NFkB block inactive and KKLEB cytotox inactive.
